Hits are enriched below; roughly 19% of the tested compounds scored in any of these assays.
TDP1 cell noCPT: qHTS for Inhibitors of human tyrosyl-DNA phosphodiesterase 1 (TDP1): qHTS in cells in absence of CPT. 15% of 420,000 active. Potency, µM (top dose mostly 46.2 µM), for inactives: at the top dose activity change, negative = growth inhibition, usual class: inhibitors. AID 686978, 2013. DT40 Tdp1-/- hTDP1 cells, no CPT, ATP luminescence, 48 h; note: potency is the fitted concentration of half-maximal effect; nearly all actives have a fitted effect of over 55% in size
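Stably hTDP1-transfected Tdp1-null chicken DT40 cells were treated with library compounds minus camptothecin and grown for at least 48 hr at 37 °C, after which cellular ATP was quantified by luminescence.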
DT40 TDP1 CPT: DT40-hTDP1 cell growth loss with CPT; Potency, µM (highest dose often 46.2 µM), for inactives: at the highest dose activity change, negative = growth inhibition, hits mostly inhibitors; 12% of 420,000 active; chicken DT40 Tdp1-/-;hTDP1 cells + 20 nM CPT, ATP luminescence, 48 h; note: potency is the fitted concentration of half-maximal effect; nearly all actives have a fitted effect of over 55% in size
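Chicken DT40 Tdp1-/- cells stably complemented with human TDP1 were seeded at 400 cells/well in medium containing 20 nM camptothecin, exposed to pin-transferred compounds, and grown at 37 °C for at least 48 hr. Viability was read as ATP luminescence.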
HT1080 IDH1KD tx: toxicity to HT-1080 IDH1 knockdown cells (counter line) | HT-1080 IDH1 knockdown viability, ATP luminescence, 48 h | Potency, µM (top dose mostly 46.1 µM), for the others: at the top dose activity, negative = toxicity, hits mostly cytotoxic | 2% of 360,000 active | AID 686971;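 note: potency is the fitted concentration of half-maximal effect; 0% = DMSO wells and -100% = cell-free medium wells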
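Using the IDH1-knockdown HT-1080 line run in the same batch and compound series as the NT line, viability after 48 h at 37 °C was determined by CellTiter-Glo luminescence and expressed as % activity.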
HT1080-NT tox: kills 2HG-producing HT-1080-NT fibrosarcoma cells | HT-1080-NT fibrosarcoma viability, CellTiter-Glo ATP luminescence, 48 h | Potency, µM (highest dose often 46.1 µM), inactives show at the top dose activity, negative = less viability, hits mostly cytotoxic | 1.6% of 360,000 active | AID 686970;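 note: NT is the 2HG producing partner of a matched IDH1 knockdown line; potency is the fitted concentration of half-maximal effect; 0% = DMSO-treated cells and -100% = media-only wells without cells; nearly all actives have a fitted effect of over 55% in size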
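HT-1080-NT fibrosarcoma cells (2HG-overproducing), 750 cells/well in RPMI with 5% FBS, dosed after 2 h and incubated 48 h at 37C. CellTiter-Glo luminescence normalized to DMSO and no-cell wells; concentration-response curves fitted and classed.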
IL1B secr inh: inhibitors of inflammasome signaling (IL-1 beta secretion); activity change, % at 57.5 µM; AID 743279; 4.7% of 360,000 active; THP-1 LPS/ATP IL-1B secretion, AlphaLISA, 16 h; stronger effect = lower value; in the data active = activity change below about -50%; inconclusive = mostly about -30% to -49%
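Secreted IL-1B measured by AlphaLISA bead assay after 16 h compound exposure of THP-1 cells; compounds (final up to 57.5 uM) added 1 h before LPS (250 ng/mL) and ATP (1.25 mM) stimulation; lower signal means less secretion.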
Numbers without * were called inactive; ? = inconclusive; . = not tested or not shown; [ ] = remark or other dose. Unless noted, calls come from the whole dose curve; as a rule, active = well fitted curve in the direction sought with a large enough effect; inconclusive = small, poorly fitted or top-dose-only effect, or another doubt; inactive = no such curve, though single readings can be large; an effect the other way counts as inactive or inconclusive. Unless noted, % is set by controls: 0 for no effect and ±100 for the full control effect.

SMILES | TDP1 cell noCPT | DT40 TDP1 CPT | HT1080 IDH1KD tx | HT1080-NT tox | IL1B secr inh
C/C=C/c1ccc(OCCCCN2CCN(CC)CC2)c(OC)c1 | 29.1µM* | ? | -16.3% | -14.1% | -10.9
CCOC(=O)Cn1nnnc1CN(Cc1ccc(OC)cc1)Cc1cc2cc(C)cc(C)c2[nH]c1=O | 25.9µM* | 23.1µM* | -4.3% | -1.3% | 0.0
CCn1c(CNC(=O)C23CC4CC(CC(C4)C2)C3)nnc1SC | 1.1% | 5.9% | -0.3% | 14.7% | 10.2
O=C(CCCl)N1CCN(c2nc(-c3ccccc3)cs2)CC1 | 16.4µM* | ? | 0.0% | 11.0% | 0.0
CCn1cc(S(=O)(=O)c2ccc(C)cc2)c(=O)c2cc(OC)ccc21 | 16.1% | -3.3% | 3.1% | -1.0% | 14.6
CC1(C)CC(=O)C2=C(C1)N=c1s/c(=C/c3ccc(F)c(F)c3)c(=O)n1C2c1ccc(F)cc1 (stereo unspecified) | ? | ? | -7.0% | -0.2% | -10.7
N#Cc1ccc(CN2CCN(C(=O)CCNS(=O)(=O)c3ccc(F)c(F)c3)CC2)cc1 | -18.4% | -27.1% | 2.1% | 1.2%[9.24 µM] | 28.0
CCOCCCNS(=O)(=O)c1ccccc1 | -18.0% | -4.8% | -19.8% | -0.2%[9.24 µM] | 0.0
O=C(Cc1ccccc1[N+](=O)[O-])Nc1nccs1 | ? | 8.2µM* | -0.3% | 0.8% | 15.3
CCOC(=O)C1=C(C2=CCCCC2)c2ccc(OC)cc2N(S(=O)(=O)C(F)(F)F)C1C(=O)OCC (stereo unspecified) | 2.31µM* | 5.8µM* | -5.7% | -12.0% | ?
CCN1CCN(CCCNC(=O)c2ccc3c(c2)NC(=O)c2ccccc2S3)CC1 | ? | -24.9% | -6.5% | -14.1% | 12.7
COc1ccc(-c2oc3ncn4nc(-c5ccccc5O)nc4c3c2-c2ccc(OC)cc2)cc1 | -12.4% | -1.9% | . | . | .
CC1(C)C(/C=C/C=C/C=C/C=C2\N(CCCCS(=O)(=O)O)c3ccc4ccccc4c3C2(C)C)=[N+](CCCCS(=O)(=O)[O-])c2ccc3ccccc3c21 | -3.1% | -3.7% | -28.3% | -29.3% | -76.7*
COc1cccc(/C=C/c2nc(C#N)c(NC3CCCCC3)o2)c1 | 4.11µM* | ? | . | . | .
c1ccc2nc(-c3ccc(N4CCOCC4)cc3)ccc2c1 | -23.1% | -21.4% | 5.2% | 4.3% | 36.6
CC(C)CCNC(=O)C1(C)CCN1Cc1ccc(-c2ccccn2)cc1 (stereo unspecified) | -72.4% | ? | -9.4% | -17.2% | -7.9
NC(=NCc1ccccc1)C(N=Nc1ccccc1)C(=O)NCc1ccccc1 (stereo unspecified) | ? | ? | -12.4% | -0.3% | -23.2
Cc1ccc(-c2nc3cnccn3c2Nc2ccccc2)o1 | 20.6µM* | 20.6µM* | 6.7% | 21.9% | 35.7
CCCc1nc2ccccc2c(C(=O)OCC(=O)Nc2cccc(S(=O)(=O)N3CCOCC3)c2)c1CC | ? | 11.6µM* | ? | ? | -10.0
COC(=O)C[C@H]1C[C@@H]2c3cc(NC(=O)NC4CCCC4)ccc3O[C@@H]2[C@@H](CO)O1 | ? | 2.5% | 1.6% | -1.5% | -21.5
COc1ccccc1/C=C1\SC(=S)N(CCC(=O)NCCc2ccc(O)cc2)C1=O | 16.4µM* | ? | ? | ? | -81.8*
COc1cnc(-c2ccccn2)nc1Sc1ccc(C)cc1 | 3.26µM* | 5.17µM* | ? | ? | 26.6
COc1ccc(S(=O)(=O)N2CCC(C(=O)NCCCn3ccnc3)CC2)cc1C | -11.6% | 1.7% | 12.5% | 10.8% | -5.6
Cc1cccc(S(=O)(=O)NC(=O)C2(C)CCN2C(=O)C/C=C/c2ccccc2)c1 (stereo unspecified) | -0.2% | -18.3% | 2.3% | 10.5% | 9.4
Cc1cccc(NC(=O)c2oc3ccc(S(=O)(=O)N4CCOCC4)cc3c2C)c1C | 23.1µM* | ? | ? | -2.0%[9.24 µM] | -6.3
SMILES | TDP1 cell noCPT | DT40 TDP1 CPT | HT1080 IDH1KD tx | HT1080-NT tox | IL1B secr inh
C/C(CC(=O)Nc1ccc(Cl)c(C(F)(F)F)c1)=N\NC(=O)c1cnccn1 | -26.5% | ? | ? | ? | -71.7*
O=C(COC(=O)/C=C/c1ccccc1)NCCc1ccc(F)cc1 | -3.4% | -6.2% | 10.0% | 2.7% | -10.4
CCCNC(=O)CN1C(=O)c2c(c3ccccc3n2C)C1c1ccc(OC)cc1 (stereo unspecified) | 13µM* | ? | . | . | .
CCOC(=O)c1c(NC(=O)CSc2nc3ccc(OC)cc3[nH]2)sc2c1CC(C)(C)NC2(C)C | ? | ? | -24.9% | 1.2% | -93.8*
COc1ccccc1CNC(=O)C1CCC(CNS(=O)(=O)c2cccc3cccnc23)CC1 (stereo unspecified) | -20.4% | 9.8% | -0.6% | 1.6% | 26.0
O=[N+]([O-])c1cccc(S(=O)(=O)c2ccc(N3CCCCC3)c([N+](=O)[O-])c2)c1 | 25.9µM* | ? | -23.9% | -11.6% | -15.5
Cc1onc(-c2ccc(Cl)cc2)c1-c1ccnn1S(=O)(=O)c1cccc(C(F)(F)F)c1 | 23.1µM* | ? | -24.6% | -5.6% | -19.9
O=C1NC(=O)c2cc(Nc3ccccc3)c(Nc3ccccc3)cc21 | 12.6µM* | ? | -19.3% | -3.9% | .
CCN(CC)C(=O)[C@H]1CC(CC(=O)NCCCN(C)C)C(=O)N2CCc3c([nH]c4ccccc34)[C@]12C (stereo partly specified) | 0.6% | 3.9% | 6.1% | 7.0% | -7.9
CC1=C(C(=O)N2CCOCC2)CC(CC(=O)NC(c2ccccc2)c2ccccc2)C(=O)N1Cc1ccc(C(C)(C)C)cc1 (stereo unspecified) | 16.4µM* | ? | -26.2% | -25.2% | -19.4
Cc1ccc(CN2CCN(C3CCN(C(=O)c4ccccc4)CC3)C(=O)C2=O)cc1 | -8.3% | -16.7% | . | . | .
COc1ccc(N2CCN(S(=O)(=O)c3ccc4c(c3)C(C(C)C)C(=O)N4)CC2)cc1 (stereo unspecified) | 8.2µM* | 18.4µM* | . | . | .
CC(=O)Nc1ccc(S(=O)(=O)NCC(=O)OCC(=O)c2cc(C)n(-c3ccc4c(c3)OCO4)c2C)cc1 | 8.2µM* | -12.4% | 0.9% | -0.1% | 31.8
CCOC(=O)c1c(S(=O)(=O)N2CCCC(C(=O)NCc3cccc(OC)c3)C2)c(C)n(C)c1C (stereo unspecified) | -29.3% | -28.7% | . | . | .
COc1ccc(C(CCNCc2ccc(N(C)C)cc2)C(C)C)cc1 (stereo unspecified) | 7.31µM* | 7.31µM* | ? | 18.4µM* | -100.3*
Cc1ccnc2nc(C(=O)OCC(=O)c3ccccc3)nn12 | -14.7% | 20.0% | 2.8% | 3.9% | 8.0
CCOc1ccc(NC(=O)[C@@H]2CCCN2C(=O)c2cccs2)cc1S(=O)(=O)N1CCCCC1 | 6.8% | -2.1% | 15.9% | 2.0% | -2.1
O=C(CCNS(=O)(=O)c1cccs1)N1CCN(c2cccc(Cl)c2)CC1 | ? | ? | -0.3% | -18.3% | -12.3
